Measured potencies and affinities stand elsewhere. Active and inactive are the calls of the source. No rule for the calls is given here.
These compounds were tested against CAAX prenyl protease 2 (Homo sapiens) (UniProt Q9Y256) (assay: inhibition of Ras-converting CAAX protease Rce1 – biochemical, yeast membranes, quenched-peptide fluorescence, cherry-pick, dose response (AID 588849)). Details: yeast membrane fractions expressing human Rce1, quenched-peptide fluorescence, 4 h; series mostly up to 10 µM.
Sequence of CAAX prenyl protease 2 (Homo sapiens) (Q9Y256 whole entry, looked up): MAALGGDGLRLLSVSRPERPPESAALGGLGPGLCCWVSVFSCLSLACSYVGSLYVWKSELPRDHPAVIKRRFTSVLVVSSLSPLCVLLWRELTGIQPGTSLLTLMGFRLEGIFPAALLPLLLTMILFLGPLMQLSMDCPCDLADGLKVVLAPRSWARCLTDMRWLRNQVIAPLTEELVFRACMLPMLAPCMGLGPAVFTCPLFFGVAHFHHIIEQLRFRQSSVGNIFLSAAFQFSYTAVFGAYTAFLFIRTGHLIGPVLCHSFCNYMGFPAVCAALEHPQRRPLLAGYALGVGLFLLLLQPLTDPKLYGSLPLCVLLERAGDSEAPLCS

outcome, inactive:
CCn1nc(C)cc1C(=O)NC1CC(C)(C)Cc2c1cnn2-c1cccc(F)c1 (stereo not drawn), CCn1c(C)nc2c(=O)oc3ccccc3c21, O=S(=O)(CC(CN1CCOCC1)N1CCOCC1)c1ccccc1 (stereo not drawn), O=C(CN(C1CCCCC1)C1CCCCC1)N1CCc2ccccc2C1, CC1(c2ccc(OCC#N)cc2)C=C(c2ccc(OCC#N)cc2)n2nc(C(F)(F)F)nc2N1 (stereo not drawn), Nc1nonc1-n1nnc(C(=O)N/N=C/c2ccoc2)c1CSc1ccccc1, CCn1cc(C(=O)NCCO)c(=O)c2cc(F)c(N3CCN(C)CC3)cc21, COc1ccc(CN2CCN(C(c3ccc(F)cc3)c3ccc(F)cc3)CC2)c(OC)c1OC, O=C(NC1CC1)c1ccc2c(c1)N(Cc1ccccc1)CCS2, Cc1ccc(-c2nc(SCC(=O)N(C)C3CCS(=O)(=O)C3)[nH]c2-c2ccc(C)cc2)cc1 (stereo not drawn), COc1cc2ccccc2cc1C(=O)N(CCN(C)C)c1nc2ccc(C)cc2s1, CCN(Cc1ccccc1)c1ccc(/C=N/N=C(N)N)cc1, O=c1c(-c2ccccc2)c(O)c2ccccc2n1-c1ccccc1, COC(C[C@@H]1O[C@@H]1C(=O)[C@@H](C)OCc1ccccc1)OC, C=C(C)C1(O)OC(=O)C=C1OC (stereo not drawn), C=CCc1cccc(/C=N/NC(=O)COc2ccc(-n3cnnn3)cc2)c1O, COc1cccc(NC(=O)Nc2cccn(Cc3ccc(C)cc3)c2=O)c1, CCN(CC)CCNC(=O)CSc1c2c(nc3cc(Cl)ccc13)CCCC2, CCCCNC(=O)c1cc2c(=O)n3cccc(C)c3nc2n(Cc2ccccc2)c1=N, Cc1cc(NC(=O)c2oc3ccccc3c2C)ccc1-n1cnnn1, COc1ccc(C2CC(c3ccc4ccccc4c3)=NN2C(=O)CNC2CCCCC2)cc1 (stereo not drawn), c1cnn(Cc2cnc(N3CCOCC3)s2)c1, Cc1cc2cc(C#N)c(NCCNC(=S)NCCCN3CCOCC3)nc2cc1C, O=C(Nc1cccc2ncccc12)c1cccnc1, COc1ccc(Cc2nc3ccc(C(=O)N4CCCC4)cc3o2)cc1, O=C(Nc1ccccc1)n1ccc(-c2ccc(-n3ccnc3)cc2)n1, O=C(C[n+]1cc2ccccc2c2ccccc21)c1ccccc1, COc1ccc(-c2c(-c3ccsc3)oc3ccc(N4CCOCC4)cc23)cn1, COCCNc1nc(N)c([N+](=O)[O-])c(N2CCCCCC2)n1, CCCC(=O)N1CCN(c2ccc(NC(=O)c3cc4ccccc4o3)cc2Cl)CC1, CCN(C(=O)COC(=O)c1cc(-c2cccs2)nc2ccccc12)C1CCS(=O)(=O)C1 (stereo not drawn), CC(=O)c1c(C)[nH]c(C(=O)OCc2ccc(Br)cc2)c1C, O=C(c1cnc(Cl)c(Cl)c1)N1CCC(Cc2ccccc2)CC1, CC(C)c1c(C(=O)N/N=C/c2c[nH]c3ccccc23)nnn1-c1nonc1N, CCCN(CCC)CCNC(=O)c1cc2c(-c3ccccc3F)nn(C)c2s1, CCC(C)Sc1cc(-c2nc3ccccn3c2NC2CCCCC2)ccc1OC (stereo not drawn), O=C(CSc1n[nH]c(-c2ccc(S(=O)(=O)N3CCCCC3)cc2)n1)Nc1nccs1, O=C(Nc1ccc(F)cc1)Oc1ccccc1N1CCOCC1

From PubChem BioAssay AID588849 (Broad Institute, 2011)
